We go through 46 sequences from article PMC7819943, “Rice protein-binding microarrays: a tool to detect cis-acting elements near promoter regions in rice”.

In all, about 35,000 sequences were measured (“fluorescence intensity (a.u.)”: median about 10,000, highest 2% from about 52,000 on). The sample as a whole holds a higher share of the highest values than the screen did.

This assay concerns the target T1, OsWOX13 (Oryza sativa, UniProt Q5QMM3 1-267).
T1 sequence: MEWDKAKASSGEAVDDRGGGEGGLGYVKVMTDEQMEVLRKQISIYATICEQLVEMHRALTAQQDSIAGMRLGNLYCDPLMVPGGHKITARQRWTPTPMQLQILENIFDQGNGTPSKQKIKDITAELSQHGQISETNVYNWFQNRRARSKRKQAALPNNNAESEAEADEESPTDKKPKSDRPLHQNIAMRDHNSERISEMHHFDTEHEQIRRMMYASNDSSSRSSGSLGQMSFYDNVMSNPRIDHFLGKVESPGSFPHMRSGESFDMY
As to the kind of experiment: protein-binding microarray (RPBM); PBS, 2% BSA, 51.3 ng/ul salmon testes DNA, 50 uM zinc acetate, 200 nM TF, 25 C, 1 h; high values mean tight binding. As to conditions: protein: recombinant; tags: N-terminal polyhistidine and DsRed monomer fusion (pET32a); label: CyDye5-dUTP incorporated in the synthesized complementary strand; 3' TTTTT single-stranded linker to array surface; dsDNA, one strand shown. A digest of the protocol:
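For the binding signal, per-feature fluorescence intensity was read in arbitrary units on an Axon 4000B scanner. Before scanning, a 2% BSA-blocked custom Agilent array made double-stranded with Cy5-dUTP was washed after 1 h at 25 °C with 200 nM protein and 50 µM zinc acetate. The proteins were Ni–NTA-purified transcription factors with N-terminal polyhistidine and DsRed fusions, expressed in E. coli BL21-CodonPlus.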
As for “GTTGTACCACTGATTGGACTGCCTGCTTACCGATAATTAACGGAGTCACCTAGTGCAG”, the binding signal is 24500 fluorescence intensity (a.u.).
The result for “TTACACTGATTGATGCTCCACATGAACACCACATGCATTTCGGAGTCACCTAGTGCAG” reads 32600 fluorescence intensity (a.u.); that for “GATCAATCATTTGCTGAGCTCGTGAATTCTGTCTGGTTCACGGAGTCACCTAGTGCAG”, 24300 fluorescence intensity (a.u.).
As for “AATTAGTAAATACTTAATTAATCATGAGAAAATGTATTGCCGGAGTCACCTAGTGCAG”, the figure is 3350 fluorescence intensity (a.u.); as for “CTTTGTCTTTGTTTCTTGTTGATTGCAGGATCAAATCAACCGGAGTCACCTAGTGCAG”, 5330 fluorescence intensity (a.u.); as for “CTAAACCGCATAATAATTTACAGAAATGCCCCTCACCTCCCGGAGTCACCTAGTGCAG”, 11300 fluorescence intensity (a.u.).
The result for “TTAATTGGATTGTTTTGATTCGTTGGAGAAGTTAGGAATACGGAGTCACCTAGTGCAG” reads 28600 fluorescence intensity (a.u.); that for “TAAAATTAGTCAAACTTAAAGCAGTTTGATTTTGACTAAACGGAGTCACCTAGTGCAG”, 3740 fluorescence intensity (a.u.); that for “CAGATAATTAGCTACCTGTTTAATAGATCATCTTGATCATCGGAGTCACCTAGTGCAG”, 53400 fluorescence intensity (a.u.).
Turning to “CACTATAGTTACAGTGTAATTACATGCAAGTTACAGTGTACGGAGTCACCTAGTGCAG”, the binding signal is 5020 fluorescence intensity (a.u.).
Turning to “TTGACTGATTGCACGTCCAACCATAATTTCTTTTCGTCCACGGAGTCACCTAGTGCAG”, the binding signal was 58600 fluorescence intensity (a.u.).
The result for “TGGAATGATGTGATGGAAAAGTTGAAAGTTTGTGTGTGTACGGAGTCACCTAGTGCAG” reads 5390 fluorescence intensity (a.u.); that for “TACATCACTAATCACGTTGCTTCGATGACACCTCCTTCTTCGGAGTCACCTAGTGCAG”, 7440 fluorescence intensity (a.u.).
The result for “TTATTCAGATAATTTGATGATGATGAAAGCAGAAGCTTTGCGGAGTCACCTAGTGCAG” reads 8570 fluorescence intensity (a.u.); that for “ATGAGCCTAACCATTTCTAGTGTTACTTACTCCATTTCAGCGGAGTCACCTAGTGCAG”, 64200 fluorescence intensity (a.u.).
For “ATTTTGGTTGATTTGTAAACAGAGGGATTAATTTGTGCATCGGAGTCACCTAGTGCAG”, the binding signal was 15400 fluorescence intensity (a.u.).
The result for “AGTGGTGATGGGCACAATGGTGATTAGAGTGGCGGAGATCCGGAGTCACCTAGTGCAG” reads 7460 fluorescence intensity (a.u.); that for “CGGAATTAATCTGATTATGTGAGTGAATTGGCATTTTGAACGGAGTCACCTAGTGCAG”, 30700 fluorescence intensity (a.u.).
As for “GATTGGTCATAATTATATATATATATTACTTCCTAATCACCGGAGTCACCTAGTGCAG”, the figure is 6390 fluorescence intensity (a.u.).
Consider “GCCTGCATTCATTTCCCTAATCAATCGGCTCGGATAATGTCGGAGTCACCTAGTGCAG”, for which the binding signal is 4450 fluorescence intensity (a.u.).
Regarding “CATTGATTTTGTTTTATTATTTTGGTTGGTGGTGCCGTGTCGGAGTCACCTAGTGCAG”, the binding signal was 39100 fluorescence intensity (a.u.).
Consider “AAACCATTGCAAATTAACTCTCCAAATGGTTTCAGAGACGCGGAGTCACCTAGTGCAG”, for which the binding signal is 4040 fluorescence intensity (a.u.).
The result for “CGTGTGCAGTGCAGTGATGATTGAGAAAGGCCATGCCATACGGAGTCACCTAGTGCAG” reads 3900 fluorescence intensity (a.u.).
Consider “AACCATGTTTGACTCAACATAATTAGTGCGACAAACCGCACGGAGTCACCTAGTGCAG”, for which the binding signal is 4590 fluorescence intensity (a.u.).
The result for “GGGGATTAATGGATTATAATGTGTCTTATAACTAAAAGGACGGAGTCACCTAGTGCAG” reads 15100 fluorescence intensity (a.u.).
The result for “GAATAATCAATTGCCGAATACGTTCTGGACATGGATATTGCGGAGTCACCTAGTGCAG” reads 6880 fluorescence intensity (a.u.); that for “AGGAGGCGGGGCGGGGCGGCGGCGGCGGCGGCGGCGCCCGCGGAGTCACCTAGTGCAG”, 5340 fluorescence intensity (a.u.).
As for “CTCACATGTTAATTACCATCAATGTATTTTACTCTTTTAACGGAGTCACCTAGTGCAG”, the figure is 16700 fluorescence intensity (a.u.).
On to “TAAACCAATTACAATGATTATTTTCAACCGACCACCGATTCGGAGTCACCTAGTGCAG”, for which the binding signal is 23300 fluorescence intensity (a.u.).
For “TGTAATTTGTTCTTGTTATCATCAATCCCATATAAACTGGCGGAGTCACCTAGTGCAG”, the binding signal is 22300 fluorescence intensity (a.u.).
For “ATTCTGATTGGCAAGTTGGTTATTCCTTTTCTGATTGGTTCGGAGTCACCTAGTGCAG”, the binding signal was 60700 fluorescence intensity (a.u.).
As for “CCTAATTTCTAACATTATATTGTTGCTTAGTGTACTAACTCGGAGTCACCTAGTGCAG”, the figure is 18700 fluorescence intensity (a.u.).
With “CATAATTGAGTCTGATTGGCACAAACCTAGAGAACATGCCCGGAGTCACCTAGTGCAG”, the binding signal is 65500 fluorescence intensity (a.u.).
With “AAACAGTTTTCCCCAAAATTGATTGTAAATATACATATACCGGAGTCACCTAGTGCAG”, the binding signal was 14900 fluorescence intensity (a.u.).
The result for “AGGTGGCCCCATTAATTGATGATGAAATGCAAACCTAAATCGGAGTCACCTAGTGCAG” reads 9480 fluorescence intensity (a.u.).
As for “TACATCCCTACTAATTGTGTCATGTATCAATAATGATATGCGGAGTCACCTAGTGCAG”, the figure is 3560 fluorescence intensity (a.u.); as for “TCATGGTGATTGCGGCATGAGAGAGTGAGGGTTCTGCGAGCGGAGTCACCTAGTGCAG”, 10300 fluorescence intensity (a.u.).
As for “GCCCTACACAATTTAATTACGTTGACACTGGCCGGTCTTACGGAGTCACCTAGTGCAG”, the figure is 7560 fluorescence intensity (a.u.); as for “AACAATTGACAAACTGATTCTGCTCGCCTCTGTCCCCTTTCGGAGTCACCTAGTGCAG”, 46800 fluorescence intensity (a.u.); as for “TTAACAATTGAAAGATCATCTCATTGGTTAATTTATTTGGCGGAGTCACCTAGTGCAG”, 6220 fluorescence intensity (a.u.).
As for “TAAATTGACATGATTAATTGAAACCACGCCATTCAGCAATCGGAGTCACCTAGTGCAG”, the binding signal is 65500 fluorescence intensity (a.u.).
On to “TCTGTCTGATTTGTAATCTTTTCCCTTGGCTTTGAGCGTGCGGAGTCACCTAGTGCAG”, for which the binding signal is 29400 fluorescence intensity (a.u.).
The result for “TGTTTTGATTGTTTCTTATTACTCCCTCCGATTATAAATACGGAGTCACCTAGTGCAG” reads 25500 fluorescence intensity (a.u.); that for “TATGATTGATTGGAGGGATCAATTAATTACTCATTCTCCACGGAGTCACCTAGTGCAG”, 64700 fluorescence intensity (a.u.); that for “CTCCACTAATTACTCCACCCAACCATTGGATTCAATGGGCCGGAGTCACCTAGTGCAG”, 21700 fluorescence intensity (a.u.).
As to “AATCTTGGCAAATTTCCTTAATTTGAACCTACGTGTTAAACGGAGTCACCTAGTGCAG”, the binding signal is 5550 fluorescence intensity (a.u.).
